Laboratory results: PubChem BioAssay (Tox21)
“And” between values parts separate entries of the source, which are not always exact repeats. Identical values can stand only once. Values without a mark were called inactive. Inconclusive results are not listed. Where a call stands in place of a potency, no number is given. The source made the active and inactive calls. Unless noted, the call rests on the fitted dose curve; in most records, active means well fitted curve in the direction sought with a large enough effect in the repeat runs; inconclusive means weak or mixed curves; inactive means no such curve, though single readings can be large; an effect the other way counts as inactive or inconclusive.

Tests used:
[1] = qHTS assay to test for compound auto fluorescence at 535 nm (green) in HEK293 cells (AID 720680)
[2] = qHTS assay to test for compound auto fluorescence at 460 nm (blue) in HEK293 cell free culture (AID 720681)
Procedure, shortened: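 Test compounds were pinned into cell-free culture medium (DMEM with 10% FBS) and fluorescence was read directly at Ex/Em 405/460 nm. Signals were expressed as fluorescence equivalents of triamterene, with DMSO vehicle as control.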

[3] = qHTS assay to test for compound auto fluorescence at 535 nm (green) in HEK293 cell free culture (AID 720682)
Procedure, shortened: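 Intrinsic compound fluorescence is measured in culture medium containing 10% FBS, with excitation at 485 nm and detection at 535 nm, referenced to fluorescein.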

[4] = qHTS assay to test for compound auto fluorescence at 590 nm (red) in HEK293 cell free culture (AID 720683)
Procedure, shortened: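 Tox21 10K library compounds were pinned into cell-free DMEM with 10% FBS and fluorescence was read at excitation 540 nm. Activity is expressed as Rose Bengal sodium equivalency.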

[5] = qHTS assay to test for compound auto fluorescence at 590 nm (red) in HepG2 cell free culture (AID 720684)
Procedure, shortened: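 Readout: intrinsic compound fluorescence at 590 nm emission after 540 nm excitation, scaled to Rose Bengal sodium. Matrix was cell-free MEM with 10% FBS; DMSO vehicle wells served as control.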

[6] = qHTS assay to test for compound auto fluorescence at 460 nm (blue) in HepG2 cell free culture (AID 720685)
Procedure, shortened: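 Cell-free plates of MEM plus 10% FBS received 23 nL compound or DMSO vehicle; blue-channel (405/460 nm) intensity scored against triamterene as reference fluorophore.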

[7] = qHTS assay to test for compound auto fluorescence at 535 nm (green) in HepG2 cell free culture (AID 720686)
[8] = qHTS assay to test for compound auto fluorescence at 460 nm (blue) in HepG2 cells (AID 720687)
Procedure, shortened: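 Cells (2,000/well in MEM with 10% FBS) attached overnight at 37 C, then were exposed to compound or DMSO for 1 hr at 37 C, 5% CO2. Fluorescence read at Ex/Em 405/460 nm, expressed as triamterene-equivalent signal.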

[9] = qHTS assay to identify small molecule antagonists of the glucocorticoid receptor (GR) signaling pathway - cell viability counter screen (AID 720693); further: nearly all actives have a fitted effect of over 55% in size
[10] = qHTS assay for identifying genotoxic compounds that show differential cytotoxicity against isogenic chicken DT40 cell lines with known DNA damage response pathways - wild type cell line (AID 743012); further: nearly all actives have a fitted effect of over 60% in size; further: potency means the concentration at half of the fitted maximal effect
Procedure, shortened: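 Luminescent ATP viability signal (CellTiter-Glo, 30 min RT) recorded after wild type DT40 cells were incubated with compounds for 40 h at 37 C/5% CO2.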

[11] = qHTS assay for identifying genotoxic compounds that show differential cytotoxicity against isogenic chicken DT40 cell lines with known DNA damage response pathways - Rev3 mutant cell line (AID 743014); further: nearly all actives have a fitted effect of over 55% in size; further: potency means the concentration at half of the fitted maximal effect
[12] = qHTS assay for identifying genotoxic compounds that show differential cytotoxicity against isogenic chicken DT40 cell lines with known DNA damage response pathways - Rad54/Ku70 mutant cell line (AID 743015); further: nearly all actives have a fitted effect of over 60% in size; further: potency means the concentration at half of the fitted maximal effect
[13] = qHTS assay to identify small molecule antagonists of the androgen receptor (AR) signaling pathway - cell viability counter screen (AID 743033; further: nearly all actives have a fitted effect of over 45% in size)
[14] = qHTS assay to identify small molecule antagonists of the androgen receptor (AR) signaling pathway using the MDA cell line - cell viability counter screen (AID 743041; further: nearly all actives have a fitted effect of over 45% in size)
Procedure, shortened: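 qHTS viability read-out; MDA-kb2 AR-luc; R1881-stimulated; 16 h exposure at 37C, 0% CO2; CellTiter-Fluor, 30 min; fluorescence intensity.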

[15] = molecular target: Androgen receptor (Homo sapiens) (UniProt P10275); assay: qHTS assay to identify small molecule agonists of the androgen receptor (AR) signaling pathway using the MDA cell line (AID 743040; further: nearly all actives have a fitted effect of over 20% in size)
Procedure, shortened: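 Agonist activity is measured as luciferase luminescence in human MDA-kb2 cells whose MMTV reporter responds to both AR and GR. Compounds in DMSO incubate 16 h at 37C, 0% CO2, and ONE-Glo is read after 30 min.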

[16] = molecular target: Androgen receptor (Homo sapiens) (UniProt P10275); assay: qHTS assay to identify small molecule antagonists of the androgen receptor (AR) signaling pathway using the MDA cell line (AID 743042; further: nearly all actives have a fitted effect of over 55% in size)
Procedure, shortened: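 MDA-kb2 cells (human breast carcinoma, stably carrying an MMTV-luciferase reporter responsive to AR and GR) were plated at 3,000 cells/well and preincubated 5 hr at 37C, then given compound plus R1881 agonist for 16 h. ONE-Glo luminescence was read.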

[17] = qHTS assay to identify small molecule antagonists of the thyroid receptor (TR) signaling pathway - cell viability counter screen (AID 743064); further: nearly all actives have a fitted effect of over 50% in size
Procedure, shortened: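 Same-well viability check: GH3.TRE-Luc cells stimulated with 1 nM T3 alongside test compound for 23.5 h, followed by CellTiter-Fluor fluorescence.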

[18] = molecular target: Androgen receptor (Homo sapiens) (UniProt P10275); assay: qHTS assay to identify small molecule antagonists of the androgen receptor (AR) signaling pathway (AID 743035; active means well fitted inhibition curve with a large enough effect in the signal ratio in the repeat runs, not every such curve was filed as active; the % refers to the signal ratio)
Procedure, shortened: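 Quantitative HTS of the Tox21 10K library used HEK293 AR-UAS-bla cells stimulated with R1881 alongside compound for 16 h at 37C, followed by beta-lactamase FRET detection (LiveBLAzer B/G, 2 h, RT).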

[19] = molecular target: Glucocorticoid receptor (Homo sapiens) (UniProt P04150); assay: qHTS assay to identify small molecule agonists of the glucocorticoid receptor (GR) signaling pathway (AID 720691; active means well fitted activation curve with a large enough effect in the signal ratio in the repeat runs, not every such curve was filed as active; the % refers to the signal ratio)
Procedure, shortened: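 Cells: GR-bla HeLa, endogenous GR with stably integrated GRE-beta-lactamase reporter. Treatment 18 h, 37 C, compounds delivered in DMSO. Detection via LiveBLAzer B/G FRET substrate, 2 h RT, fluorescence intensity.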

[20] = molecular target: Glucocorticoid receptor (Homo sapiens) (UniProt P04150); assay: qHTS assay to identify small molecule antagonists of the glucocorticoid receptor (GR) signaling pathway (AID 720692; active means well fitted inhibition curve with a large enough effect in the signal ratio in the repeat runs, not every such curve was filed as active; the % refers to the signal ratio)
Procedure, shortened: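 Quantitative HTS in antagonist format: HeLa cells expressing endogenous GR and a stably integrated GRE-bla reporter, stimulated with 5 nM dexamethasone (final) alongside test compounds for 18 h.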

Androgen receptor (Homo sapiens), sequence (P10275 whole entry, looked up): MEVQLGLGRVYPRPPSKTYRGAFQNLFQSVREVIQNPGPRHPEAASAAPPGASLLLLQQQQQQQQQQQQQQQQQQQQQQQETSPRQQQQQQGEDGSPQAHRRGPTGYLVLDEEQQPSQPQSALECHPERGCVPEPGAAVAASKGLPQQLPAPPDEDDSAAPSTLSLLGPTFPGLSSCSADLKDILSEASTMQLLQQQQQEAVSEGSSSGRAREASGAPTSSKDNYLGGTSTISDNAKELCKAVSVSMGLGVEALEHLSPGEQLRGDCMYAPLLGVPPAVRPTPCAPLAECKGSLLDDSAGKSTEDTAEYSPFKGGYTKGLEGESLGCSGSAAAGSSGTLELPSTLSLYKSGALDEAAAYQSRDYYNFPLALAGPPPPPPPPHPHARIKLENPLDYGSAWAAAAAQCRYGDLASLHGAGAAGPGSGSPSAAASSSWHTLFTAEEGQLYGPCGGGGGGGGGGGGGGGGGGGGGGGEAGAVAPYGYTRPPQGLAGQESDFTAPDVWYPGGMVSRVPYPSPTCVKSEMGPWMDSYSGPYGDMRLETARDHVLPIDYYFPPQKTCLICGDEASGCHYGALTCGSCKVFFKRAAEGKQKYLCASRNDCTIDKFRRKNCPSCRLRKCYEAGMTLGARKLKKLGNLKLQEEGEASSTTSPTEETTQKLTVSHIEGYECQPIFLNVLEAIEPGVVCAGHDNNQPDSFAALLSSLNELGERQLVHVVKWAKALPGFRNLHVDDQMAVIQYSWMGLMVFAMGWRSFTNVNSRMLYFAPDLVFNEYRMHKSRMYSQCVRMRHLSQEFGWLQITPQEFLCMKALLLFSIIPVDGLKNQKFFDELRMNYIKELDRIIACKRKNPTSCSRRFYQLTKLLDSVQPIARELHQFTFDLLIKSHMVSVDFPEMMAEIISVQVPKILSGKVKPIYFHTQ
Glucocorticoid receptor (Homo sapiens), sequence (P04150 whole entry, looked up): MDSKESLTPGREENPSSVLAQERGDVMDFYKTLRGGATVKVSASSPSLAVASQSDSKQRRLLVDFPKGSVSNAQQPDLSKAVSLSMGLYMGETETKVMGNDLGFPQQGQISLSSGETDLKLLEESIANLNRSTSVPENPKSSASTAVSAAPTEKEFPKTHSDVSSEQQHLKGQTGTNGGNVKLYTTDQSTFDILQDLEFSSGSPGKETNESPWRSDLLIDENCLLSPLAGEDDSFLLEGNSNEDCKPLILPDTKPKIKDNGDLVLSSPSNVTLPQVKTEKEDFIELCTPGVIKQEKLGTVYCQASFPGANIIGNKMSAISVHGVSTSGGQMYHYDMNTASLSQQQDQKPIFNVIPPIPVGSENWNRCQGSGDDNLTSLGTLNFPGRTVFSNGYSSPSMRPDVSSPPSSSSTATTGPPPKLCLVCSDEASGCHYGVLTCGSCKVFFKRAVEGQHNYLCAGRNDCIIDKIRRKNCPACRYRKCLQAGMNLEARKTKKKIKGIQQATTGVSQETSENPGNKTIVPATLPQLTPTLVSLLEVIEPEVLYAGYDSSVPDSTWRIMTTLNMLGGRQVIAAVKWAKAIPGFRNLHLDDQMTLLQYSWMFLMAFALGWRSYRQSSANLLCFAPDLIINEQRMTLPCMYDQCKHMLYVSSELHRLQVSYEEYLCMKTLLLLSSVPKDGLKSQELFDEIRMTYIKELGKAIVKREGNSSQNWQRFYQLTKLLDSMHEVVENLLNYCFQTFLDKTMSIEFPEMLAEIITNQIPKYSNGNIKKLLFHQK

CC[N+](C)(CC)CCOC(=O)C1c2ccccc2Oc2ccccc21
outcome [1]: inactive | outcome [2]: inactive | outcome [3]: inactive | outcome [4]: inactive | outcome [5]: inactive | outcome [6]: inactive | outcome [7]: inactive | outcome [8]: inactive | outcome [9]: inactive | Potency [10]: inactive | Potency [11]: inactive | Potency [12]: inactive | outcome [13]: inactive | Potency [14]: inactive

CO[C@@]1(NC(=O)CSC[C@@H](N)C(=O)O)C(=O)N2C(C(=O)O)=C(CSc3nnnn3C)CS[C@@H]21
outcome [1]: inactive | outcome [2]: inactive | outcome [3]: inactive | outcome [4]: inactive | outcome [5]: inactive | outcome [6]: inactive | outcome [7]: inactive | outcome [8]: inactive | outcome [9]: inactive | Potency [10]: inactive | Potency [11]: inactive | Potency [12]: inactive | outcome [13]: inactive | Potency [15]: inactive | Potency [14]: inactive | outcome [16]: inactive | Potency [17]: inactive

CN1CCN(c2cc3c(nn2)Oc2ccccc2N3C)CC1
outcome [1]: inactive | outcome [2]: inactive | outcome [3]: inactive | outcome [4]: inactive | outcome [5]: inactive | outcome [6]: inactive | outcome [7]: inactive | outcome [8]: inactive | outcome [9]: inactive | Potency [10]: inactive | Potency [11]: inactive | Potency [12]: inactive | outcome [13]: inactive | Potency [14]: inactive | Potency [17]: inactive

COC(=O)C1=C(C)NC(C)=C(C(=O)OC(C)C)C1c1cccc2nonc12 (stereo unspecified)
fluorescence, % of fluorescein [1]: -0.0539% [at 18.6 µM] | fluorescence, % of fluorescent control [2]: 0.0173% [at 18.6 µM] | activity change [3]: 0.0719% [at 18.6 µM] | fluorescence, % of fluorescent control [4]: -0.0484% [at 18.6 µM] | fluorescence, % of Rose Bengal [5]: -0.0514% [at 18.6 µM] | fluorescence, % of fluorescent control [6]: -0.0347% [at 18.6 µM] | fluorescence, % of fluorescein control [7]: -0.0109% [at 18.6 µM] | fluorescence, % of fluorescent control [8]: 0.0339% [at 18.6 µM] | outcome [9]: inactive | Potency [10]: inactive | Potency [18]: inactive | Potency [15]: inactive | Potency [14]: inactive | outcome [16]: inactive | Potency [17]: inactive

CC(C)c1ccc2ncccc2c1
outcome [1]: inactive | outcome [2]: inactive | outcome [3]: inactive | outcome [4]: inactive | outcome [5]: inactive | outcome [6]: inactive | outcome [7]: inactive | outcome [8]: inactive | outcome [9]: inactive | Potency [10]: inactive | Potency [12]: inactive | outcome [13]: inactive | Potency [17]: inactive

CC1=C(C/C=C(\C)CCC[C@H](C)CCC[C@H](C)CCCC(C)C)C(=O)c2ccccc2C1=O
outcome [1]: inactive | outcome [2]: inactive | outcome [3]: inactive | outcome [4]: inactive | outcome [5]: inactive | outcome [7]: inactive | outcome [8]: inactive | Potency [19]: inactive | Potency [20]: inactive | outcome [9]: inactive | Potency [10]: inactive | Potency [12]: inactive | outcome [13]: inactive | Potency [14]: inactive | Potency [17]: inactive

CC1=NN(c2cccc(S(=O)(=O)O)c2)C(=O)C1
outcome [1]: inactive | outcome [2]: inactive | outcome [3]: inactive | outcome [4]: inactive | outcome [5]: inactive | outcome [7]: inactive | outcome [8]: inactive | Potency [19]: inactive | Potency [20]: inactive | Potency [10]: inactive | Potency [11]: inactive | Potency [12]: inactive | outcome [13]: inactive | Potency [18]: inactive | Potency [15]: inactive | Potency [14]: inactive | outcome [16]: inactive | Potency [17]: inactive

CN1CC(=O)N/C1=N/C(=O)Nc1cccc(Cl)c1
outcome [1]: inactive | outcome [2]: inactive | outcome [3]: inactive | outcome [4]: inactive | outcome [5]: inactive | outcome [7]: inactive | outcome [8]: inactive | Potency [19]: inactive | Potency [20]: inactive | outcome [9]: inactive | Potency [10]: inactive | Potency [11]: inactive | Potency [12]: inactive | outcome [13]: inactive | Potency [14]: inactive | Potency [17]: inactive

CCOC(=O)c1cnc2c(cnn2CC)c1NN=C(C)C
outcome [1]: inactive | outcome [2]: inactive | outcome [3]: inactive | outcome [4]: inactive | outcome [5]: inactive | outcome [6]: inactive | outcome [7]: inactive | outcome [8]: inactive | outcome [9]: inactive | outcome [13]: inactive | Potency [14]: inactive

Cc1nc2ccc(CN(C)c3ccc(C(=O)N[C@@H](CCC(=O)O)C(=O)O)s3)cc2c(=O)[nH]1
outcome [1]: inactive | outcome [2]: inactive | outcome [3]: inactive | outcome [4]: inactive | outcome [5]: inactive | outcome [6]: inactive | outcome [7]: inactive | outcome [8]: inactive | outcome [9]: inactive | Potency [10]: 3.8 nM (active) and 7.5 nM (active) | Potency [11]: 2.7 nM (active) and 5.3 nM (active) | Potency [12]: 2.1 nM (active) and 4.2 nM (active) | outcome [13]: inactive | Potency [18]: inactive | Potency [15]: inactive | outcome [16]: inactive

COc1ccccc1OCC1CNC(=O)O1 (stereo unspecified)
outcome [1]: inactive | outcome [2]: inactive | outcome [3]: inactive | outcome [4]: inactive | outcome [5]: inactive | outcome [6]: inactive | outcome [7]: inactive | outcome [8]: inactive | outcome [9]: inactive | Potency [10]: inactive | Potency [11]: inactive | Potency [12]: inactive | outcome [13]: inactive | Potency [17]: inactive

CC(=O)Oc1cccc(C)c1
outcome [1]: inactive | outcome [2]: inactive | outcome [3]: inactive | outcome [4]: inactive | outcome [5]: inactive | outcome [6]: inactive | outcome [7]: inactive | outcome [8]: inactive | outcome [9]: inactive | Potency [10]: inactive | Potency [11]: inactive | Potency [12]: inactive | outcome [13]: inactive | Potency [14]: inactive | Potency [17]: inactive

CCCCCCC1CCC(=O)O1 (stereo unspecified)
outcome [1]: inactive | outcome [2]: inactive | outcome [3]: inactive | outcome [4]: inactive | outcome [5]: inactive | outcome [6]: inactive | outcome [7]: inactive | outcome [8]: inactive | outcome [9]: inactive | Potency [11]: inactive | Potency [12]: inactive | outcome [13]: inactive | Potency [14]: inactive | Potency [17]: inactive

CC(CC=O)CC(C)(C)C (stereo unspecified)
outcome [1]: inactive | outcome [2]: inactive | outcome [3]: inactive | outcome [4]: inactive | outcome [5]: inactive | outcome [6]: inactive | outcome [7]: inactive | outcome [8]: inactive | outcome [9]: inactive | Potency [10]: inactive | Potency [11]: inactive | Potency [12]: inactive | outcome [13]: inactive | Potency [14]: inactive | Potency [17]: inactive

CCCCCCCC1CCCC1=O (stereo unspecified)
outcome [1]: inactive | outcome [2]: inactive | outcome [3]: inactive | outcome [4]: inactive | outcome [5]: inactive | outcome [6]: inactive | outcome [7]: inactive | outcome [8]: inactive | outcome [9]: inactive | Potency [10]: inactive | Potency [11]: inactive | Potency [12]: inactive | outcome [13]: inactive | Potency [18]: inactive | Potency [15]: inactive | Potency [14]: inactive | outcome [16]: inactive | Potency [17]: inactive
